# Source: PubChem BioAssay (NCI)
# Compounds without any hit were thinned out: in the full panel of roughly 79,000, 15% have a hit. A number with no mark means an inactive call. Activity calls are given as the source filed them. Cut-off read from the data, not from the text of the source: active = growth inhibition above about 70%; inactive = the rest.
# How the values were obtained:
# [1] = NCI Yeast Anticancer Drug Screen. Data for the rad52 strain (AID 147);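 note: 0% = growth of vehicle-treated control cultures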; conditions: S. cerevisiae rad52 mutant growth inhibition, hits give high values
# Procedure, shortened: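 Yeast strain carrying a DNA damage repair alteration was exposed to test compounds. Growth inhibition was measured relative to vehicle-treated controls.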
# [2] = NCI Yeast Anticancer Drug Screen. Data for the wt1 strain (AID 149);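 note: 0% = growth of vehicle-treated wt1 cultures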; conditions: S. cerevisiae wt1 strain (SPY 50644) growth inhibition, hits give high values
# Procedure, shortened: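 Vehicle-normalised growth inhibition; strain wt1; compound exposure.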
# [3] = NCI Yeast Anticancer Drug Screen. Data for the rad50EPP+ strain (AID 151);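 note: 0% = growth of vehicle-treated control cultures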; conditions: S. cerevisiae rad50 mutant strain, hits give high values
# Procedure, shortened: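 Yeast strain carrying rad50 alteration (rad50EPP+) exposed to compounds; growth inhibition measured relative to vehicle-treated controls.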
# [4] = NCI Yeast Anticancer Drug Screen. Data for the mgt1 strain (AID 153); conditions: S. cerevisiae mgt1 mutant growth inhibition, hits give high values
# Procedure, shortened: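 Yeast mgt1 strain (DNA repair/cell-cycle alteration panel) exposed to compounds; growth inhibition measured relative to vehicle-treated controls.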
# [5] = NCI Yeast Anticancer Drug Screen. Data for the rad50 strain (AID 155);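 note: 0% = growth of vehicle-only cultures of the same strain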; conditions: S. cerevisiae rad50 strain growth inhibition, hits give high values
# Procedure, shortened: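 A DNA repair-deficient yeast mutant serves as the test organism; compound-induced growth inhibition is calculated against vehicle-treated cells.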
# [6] = NCI Yeast Anticancer Drug Screen. Data for the mec2-1 strain (AID 157); conditions: S. cerevisiae mec2-1 strain, hits give high values
# Procedure, shortened: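 mec2-1 yeast strain, carrying an alteration in DNA damage repair or cell cycle control, was exposed to compounds; growth inhibition was measured relative to vehicle-treated controls.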
# [7] = NCI Yeast Anticancer Drug Screen. Data for the rad14 strain (AID 159);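 note: 0% = growth of vehicle-treated control cultures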; conditions: S. cerevisiae rad14 strain growth inhibition, hits give high values
# Procedure, shortened: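 Vehicle-treated cultures served as the baseline for growth inhibition of a DNA repair-mutant yeast strain exposed to each compound.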
# [8] = NCI Yeast Anticancer Drug Screen. Data for the sgs1 mgt1 strain (AID 161);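 note: 0% = growth of cultures given vehicle only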; conditions: S. cerevisiae sgs1 mgt1 strain, hits give high values
# Procedure, shortened: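 Yeast cells carrying a defined DNA-repair defect were exposed to test compounds. Growth inhibition was measured relative to vehicle-treated controls.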
# [9] = NCI Yeast Anticancer Drug Screen. Data for the CLN2oe strain (AID 163);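 note: 0% = growth of vehicle-only control cultures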; conditions: S. cerevisiae CLN2oe strain, hits give high values
# Procedure, shortened: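 Yeast cells carrying a defined cell-cycle control alteration were exposed to test compounds. Growth inhibition was scored against vehicle-treated control cultures.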
# [10] = NCI Yeast Anticancer Drug Screen. Data for the cln2 rad14 strain (AID 165);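 note: 0% = growth equal to vehicle treated cultures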; conditions: S. cerevisiae cln2 rad14 strain, hits give high values
# Procedure, shortened: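 Yeast carrying cln2 and rad14 alterations (cell cycle control and DNA damage repair) were exposed to compounds. Growth inhibition was measured against vehicle-treated controls.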
# [11] = NCI Yeast Anticancer Drug Screen. Data for the bub3 strain (AID 167); conditions: S. cerevisiae bub3 mutant strain, hits give high values
# Procedure, shortened: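 Inhibition values come from growth of compound-treated mutant yeast normalised to vehicle-treated controls.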
# [12] = NCI Yeast Anticancer Drug Screen. Data for the wt2 strain (AID 169);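 note: 0% = growth of vehicle-treated yeast cultures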; conditions: S. cerevisiae wt2 strain growth inhibition, hits give high values
# Procedure, shortened: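 Yeast cells were exposed to test compounds, and growth inhibition was measured relative to vehicle-treated controls.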
# [13] = NCI Yeast Anticancer Drug Screen. Data for the mlh1 strain (AID 171);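 note: 0% = growth of vehicle-treated control cultures of the same strain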; conditions: S. cerevisiae mlh1 strain growth inhibition, hits give high values
# Procedure, shortened: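 Yeast carrying a defined genetic alteration in DNA damage repair or cell cycle control were exposed to test compounds. Growth inhibition was measured relative to vehicle-treated controls.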
# [14] = NCI Yeast Anticancer Drug Screen. Data for the sgs1 strain (AID 173);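 note: 0% = growth of vehicle-only control cultures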; conditions: S. cerevisiae sgs1 mutant, hits give high values
# Procedure, shortened: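 Yeast mutant strains carrying defined defects in DNA damage repair or cell cycle control were exposed to test compounds. Growth inhibition was scored against vehicle-treated controls.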
# [15] = NCI Yeast Anticancer Drug Screen. Data for the mlh1 rad18 strain (AID 175); conditions: S. cerevisiae mlh1 rad18 strain growth inhibition, hits give high values
# Procedure, shortened: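 Growth inhibition of the yeast strain was measured after compound exposure and expressed relative to vehicle-treated controls. The strain carries defined defects in DNA damage repair.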
# [16] = NCI Yeast Anticancer Drug Screen. Data for the rad18 strain (AID 177); conditions: S. cerevisiae rad18 mutant growth inhibition, hits give high values
# Procedure, shortened: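 Yeast carrying a defined DNA damage repair alteration were exposed to compounds. Growth inhibition was expressed relative to vehicle-treated controls.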
# [17] = at 5.0 µM (retest, dose inferred, filed as 0.5)
# [18] = at 50.0 µM (retest, dose inferred, filed as 5.0)
smiles,measurement,setting,value
c1ccc2c(c1)-c1nc3ccccc3cc1C2N1CCOCC1 (stereo not drawn),growth inhibition,[1]; at 1.2 µM,-2%
same,growth inhibition,[1]; at 3.7 µM,1%
same,growth inhibition,[1]; at 11.0 µM,4%
same,growth inhibition,[1]; at 33.0 µM,8%
same,growth inhibition,[1]; at 100.0 µM,16%
same,growth inhibition,[2]; at 1.2 µM,1%
same,growth inhibition,[2]; at 3.7 µM,2%
same,growth inhibition,[2]; at 11.0 µM,4%
same,growth inhibition,[2]; at 33.0 µM,2%
same,growth inhibition,[2]; at 100.0 µM,5%
same,growth inhibition,[3]; at 1.2 µM,6%
same,growth inhibition,[3]; at 3.7 µM,25%
same,growth inhibition,[3]; at 11.0 µM,51%
same,growth inhibition,[3]; at 33.0 µM,68%
same,growth inhibition,[3]; at 100.0 µM,77% (active)
same,growth inhibition,[4]; at 1.2 µM,0%
same,growth inhibition,[4]; at 3.7 µM,-1%
same,growth inhibition,[4]; at 11.0 µM,-1%
same,growth inhibition,[4]; at 33.0 µM,3%
same,growth inhibition,[4]; at 100.0 µM,17%
same,growth inhibition,[5]; at 1.2 µM,0%
same,growth inhibition,[5]; at 3.7 µM,-1%
same,growth inhibition,[5]; [17],-6%
same,growth inhibition,[5]; at 11.0 µM,10%
same,growth inhibition,[5]; at 33.0 µM,9%
same,growth inhibition,[5]; [18],55%
same,growth inhibition,[5]; at 50.0 µM,72.7% (active)
same,growth inhibition,[5]; at 100.0 µM,17%
same,growth inhibition,[6]; at 1.2 µM,1%
same,growth inhibition,[6]; at 3.7 µM,1%
same,growth inhibition,[6]; [17],4%
same,growth inhibition,[6]; at 11.0 µM,2%
same,growth inhibition,[6]; at 33.0 µM,5%
same,growth inhibition,[6]; [18],8%
same,growth inhibition,[6]; at 50.0 µM,13.2%
same,growth inhibition,[6]; at 100.0 µM,17%
same,growth inhibition,[7]; at 1.2 µM,0%
same,growth inhibition,[7]; at 3.7 µM,0%
same,growth inhibition,[7]; at 11.0 µM,-1%
same,growth inhibition,[7]; at 33.0 µM,-4%
same,growth inhibition,[7]; at 100.0 µM,21%
same,growth inhibition,[8]; [17],-13%
same,growth inhibition,[8]; [18],65%
same,growth inhibition,[8]; at 50.0 µM,70.5% (active)
same,growth inhibition,[9]; at 1.2 µM,-6%
same,growth inhibition,[9]; at 3.7 µM,-2%
same,growth inhibition,[9]; at 11.0 µM,-10%
same,growth inhibition,[9]; at 33.0 µM,-8%
same,growth inhibition,[9]; at 100.0 µM,-3%
same,growth inhibition,[10]; [17],-32%
same,growth inhibition,[10]; [18],13%
same,growth inhibition,[10]; at 50.0 µM,3.95%
same,growth inhibition,[11]; at 1.2 µM,3%
same,growth inhibition,[11]; at 3.7 µM,6%
same,growth inhibition,[11]; [17],7%
same,growth inhibition,[11]; at 11.0 µM,-17%
same,growth inhibition,[11]; at 33.0 µM,29%
same,growth inhibition,[11]; [18],34%
same,growth inhibition,[11]; at 50.0 µM,49.2%
same,growth inhibition,[11]; at 100.0 µM,27%
same,growth inhibition,[12]; at 1.2 µM,-1%
same,growth inhibition,[12]; at 3.7 µM,1%
same,growth inhibition,[12]; at 11.0 µM,2%
same,growth inhibition,[12]; at 33.0 µM,7%
same,growth inhibition,[12]; at 100.0 µM,26%
same,growth inhibition,[13]; at 1.2 µM,3%
same,growth inhibition,[13]; at 3.7 µM,3%
same,growth inhibition,[13]; at 11.0 µM,3%
same,growth inhibition,[13]; at 33.0 µM,-10%
same,growth inhibition,[13]; at 100.0 µM,28%
same,growth inhibition,[14]; at 1.2 µM,2%
same,growth inhibition,[14]; at 3.7 µM,4%
same,growth inhibition,[14]; at 11.0 µM,8%
same,growth inhibition,[14]; at 33.0 µM,18%
same,growth inhibition,[14]; at 100.0 µM,38%
same,growth inhibition,[15]; [17],-1%
same,growth inhibition,[15]; [18],47%
same,growth inhibition,[15]; at 50.0 µM,61.1%
same,growth inhibition,[16]; at 1.2 µM,7%
same,growth inhibition,[16]; at 3.7 µM,5%
same,growth inhibition,[16]; at 11.0 µM,12%
same,growth inhibition,[16]; at 33.0 µM,11%
same,growth inhibition,[16]; at 100.0 µM,6%
OCC(Cn1cncn1)(c1ccc(F)cc1F)n1cncn1 (stereo not drawn),growth inhibition,[1]; at 1.2 µM,35%
same,growth inhibition,[1]; at 3.7 µM,57%
same,growth inhibition,[1]; at 11.0 µM,63%
same,growth inhibition,[1]; at 33.0 µM,66%
same,growth inhibition,[1]; at 100.0 µM,65%
same,growth inhibition,[2]; at 1.2 µM,13%
same,growth inhibition,[2]; at 3.7 µM,40%
same,growth inhibition,[2]; at 11.0 µM,45%
same,growth inhibition,[2]; at 33.0 µM,43%
same,growth inhibition,[2]; at 100.0 µM,42%
same,growth inhibition,[3]; at 1.2 µM,2%
same,growth inhibition,[3]; at 3.7 µM,28%
same,growth inhibition,[3]; at 11.0 µM,86% (active)
same,growth inhibition,[3]; at 33.0 µM,92% (active)
same,growth inhibition,[3]; at 100.0 µM,94% (active)
same,growth inhibition,[4]; at 1.2 µM,33%
same,growth inhibition,[4]; at 3.7 µM,62%
same,growth inhibition,[4]; at 11.0 µM,65%
same,growth inhibition,[4]; at 33.0 µM,66%
same,growth inhibition,[4]; at 100.0 µM,65%
same,growth inhibition,[5]; at 1.2 µM,34%
same,growth inhibition,[5]; at 3.7 µM,54%
same,growth inhibition,[5]; [17],55%
same,growth inhibition,[5]; at 11.0 µM,59%
same,growth inhibition,[5]; at 33.0 µM,59%
same,growth inhibition,[5]; [18],77% (active)
same,growth inhibition,[5]; at 50.0 µM,61.8%
same,growth inhibition,[5]; at 100.0 µM,60%
same,growth inhibition,[6]; at 1.2 µM,27%
same,growth inhibition,[6]; at 3.7 µM,45%
